Hits are enriched below; roughly 6.2% of the tested compounds scored in any of these assays.
HCMV antiviral = human cytomegalovirus inhibition; 4.5% of 410,000 active; HFF cells, HCMV-luciferase reporter, 72 h; active compounds read low; activity change, negative = inhibition, % at 57.5 µM; in the data active = activity change below about -60%; inconclusive = no clear call, values can overlap the other calls; inactive = above about -39%
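Steps: HFFs plated, 16 h 37C; compounds added; HCMV-luciferase added to MOI 1 PFU/cell; 72 h 37C; OneGlo reagent, 5 min room temperature; luminescence read, normalized to controls.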
FMDV inh = antivirals against foot and mouth disease virus. FMDV antiviral cell-based qHTS. 1.2% of 410,000 active. Potency, µM (series often up to 57.9 µM), for the others: at the top dose activity change, negative = inhibition, actives largely listed as inhibitors; calls by dose curve; tested in HEK293T cells; note: read-out not given here; potency is the fitted concentration of half-maximal effect; nearly all actives have a fitted effect of over 45% in size
Marburg entry inh = Marburg virus entry inhibition | Potency, µM (top dose mostly 37.8 µM), without a hit: top-dose activity change, negative = inhibition, most hits filed as inhibitors | Marburg virus pseudotyped entry inhibition, cell reporter | 1.8% of 300,000 active; calls by dose curve; tested in HEK293 cells; note: potency is the fitted concentration of half-maximal effect
LASV entry inh = Lassa virus entry inhibition; Lassa virus pseudotype entry inhibition, cell reporter; Potency, µM (highest dose often 37.9 µM), inactives show at the highest dose activity change, negative = inhibition, usual class: inhibitors; 1.2% of 300,000 active; calls by dose curve; tested in HEK293 cells; note: potency is the fitted concentration of half-maximal effect; nearly all actives have a fitted effect of over 50% in size
An asterisk follows results filed as active; ? = inconclusive; nt = not tested or not shown; + = active, no number; [ ] = dose if it differs, or a comment. % is set by controls: 0 for no effect and ±100 for the full control effect.

SMILES	HCMV antiviral	FMDV inh	Marburg entry inh	LASV entry inh
O=C(Nc1ccncc1)Nc1cccc(Cl)c1Cl	-61*	?	nt	nt
CCN(CC)CCCN1C(=O)CSC1c1ccc([N+](=O)[O-])cc1 (configuration not stated)	-102*	-3%	nt	nt
O=C(CSc1n[nH]c(-c2ccccn2)n1)Nc1cccc(Cl)c1	-98*	-20%	?	?
CCOC(=O)c1c(S(=O)(=O)N2CCN(c3cc(Cl)ccc3C)CC2)c(C)n(C)c1C	-13	2%	nt	4%[46.1 µM]
CCOC(=O)N1CCc2c(sc3c2C(=O)NC(c2cc(OC)c(OC)c(OC)c2)N3)C1 (configuration not stated)	-3	-23%	?	?
Cc1cc(C)c2oc(-c3cccc(NC(=O)COc4ccccc4Cl)c3C)nc2c1	-1	?	11%[46.1 µM]	?
CCc1ccc(CC2S/C(=C(\C#N)C(C)=O)NC2=O)cc1 (configuration not stated)	-90*	26%	?	5.8µM*
COc1ccc(/C=N/n2c(SC)nnc2-c2ccccc2)cc1C	-9	-21%	?	?
COc1ccccc1-c1cc(C(=O)Nc2sc3c(c2C#N)CCC(C)C3)c2ccccc2n1 (configuration not stated)	14	-29%	4%	-9%
OCCN1CCN(Cc2ccc3c(c2)CN(Cc2cnc(-c4ccccc4)s2)CCO3)CC1	nt	-11%	nt	nt
Cc1ccc(C(=O)NNC(=O)c2cccc(S(=O)(=O)N3CCOCC3)c2)cc1	2	-8%	nt	nt
CC1CCCCC1OCCNC(=O)c1ccco1 (configuration not stated)	nt	nt	13%[46.1 µM]	nt
Cc1csc(CNc2ncnc3ccc(-c4ccoc4)cc23)c1	-86*	-29%	nt	nt
Clc1cccc(OCCOCCN2CCNCC2)c1Cl	16	-19%	13µM*	3%
OC[C@@H]1CN(Cc2ccc(F)cc2)C[C@H](n2cnc3c(N4CCOCC4)ncnc32)O1	-5	-16%	nt	nt
CCOC(=O)C(NC(C)=O)C(OC(C)=O)c1cccc(N(CCCl)CCCl)c1 (configuration not stated)	-64*	-7%	?	?
C#Cc1cccc(Nc2nc(NCc3ccccc3OC)nc3ccsc23)c1	-79*	32µM*	nt	nt
Cc1ccc(Cn2ncc3c(N4CCN(Cc5ccc(Cl)cc5)CC4)ncnc32)cc1	-82*	?	2.8µM*	?
CCc1ccc(/C=C(/C#N)C(N)=S)cc1	17	-8%	?	12%
Cc1ccc(-c2nnc3n2N=C(c2ccccc2)CS3)cc1	1	-2%	21%	-4%
Cc1csc(NC(=O)c2cc3c(s2)CCCCC3)n1	?	8.9µM*	?	2.2µM*
CC(C)(C)N1C(=O)c2ccccc2NC(=O)N1Cc1ccc(Br)cc1	-65*	-6%	?	-8%
COc1ccccc1NC1=C(NC(C)=O)C(=O)c2ccccc2C1=O	-66*	6%	nt	nt
CCc1ccc(CNC(=O)c2cnc3c(C)cccn3c2=O)cc1	0	14%	nt	?
O=C(Nc1ccc(Cl)cc1)N1CCC(c2nc(-c3ccc(F)cc3)no2)CC1	-91*	-21%	-29%	-27%
SMILES	HCMV antiviral	FMDV inh	Marburg entry inh	LASV entry inh
COc1ccc(CCC(=O)Nc2ccc(Cl)c(S(=O)(=O)N3CCCC3)c2)cc1	-103*	-28%	nt	nt
C#CCN1C(=O)CC[C@@H](S(=O)(=O)c2ccccc2)[C@@H]1c1ccccc1	1	nt	nt	nt
CC(=O)CSc1nc2ccc(Nc3nc(N4CCOCC4)nc(N4CCOCC4)n3)cc2s1	-13	-10%	?	-13%
COc1ccc(CNC(=O)CN2C(=O)NC(C)(c3ccc(C(C)(C)C)cc3)C2=O)cc1 (configuration not stated)	-37	?	?	-19%
CC(=O)NCCNC(=O)c1nnc2n1CCN(C(=O)C1CCCCC1)C2	-17	nt	nt	nt
Cc1nnsc1C(=O)N/N=C/c1ccc(OC(F)(F)F)cc1	-61*	22%	4%[46.1 µM]	?
Cc1c(C(=O)NCCCc2ccncc2)cnn1-c1ncc2c(n1)-c1ccccc1CC2	nt	-10%	nt	nt
O=C(Nc1ccc2cn[nH]c2c1)c1ccccc1F	92	9%	?	?
O=C(NCc1ccccc1F)C1CCCN(S(=O)(=O)c2ccc(-n3cnnn3)cc2)C1 (configuration not stated)	-77*	?	8%[46.1 µM]	-16%
CCN(CC)S(=O)(=O)c1cccc(C(=O)N/N=C(\C)c2ccc(O)cc2O)c1	-95*	-7%	7.9µM*	?
COc1ccc(NC(=S)Nc2ccc(OCc3ccccc3)cc2)c(OC)c1	-76*	0%	?	-10%
Cc1ccc(OCC(=O)Nc2ccccc2N2CCCC2)c(C)c1	-63*	-4%	?	?
CCN(CC)C(=O)CSc1nc2cc3c(cc2c(=O)n1CCCCCC(=O)NCCc1ccc(OC)c(OC)c1)OCO3	-83*	3%	nt	16%[46.1 µM]
Cc1nc2ccccn2c1C(=O)/C=C/c1cccc([N+](=O)[O-])c1	-101*	6.3µM*	nt	nt
O=C(CSC1=NS(=O)(=O)c2ccccc2N1)NCCc1ccccc1	5	1%	-2%	14%[46.1 µM]
Cn1ccc2c(N3c4ccccc4CCc4ccccc43)cc3c(c21)C1CCC3C1 (configuration not stated)	-93*	-26%	nt	-1%[46.1 µM]
COCCCN1C(=O)C(CC(=O)NCCCCc2ccccc2)CC(C(=O)N(C(C)C)C(C)C)=C1C (configuration not stated)	-14	-4%	nt	nt
Cc1ccc(CN2CCC=CS2(=O)=O)cc1	-15	nt	?	nt
CCOC(=O)c1cc(C)n(CC2CCC(C(=O)Nc3ccc(OCC)cc3)CC2)c1C (configuration not stated)	-61*	-28%	nt	8%[46.1 µM]
CC(C)n1c(N2CCN(CC(=O)NCc3cccs3)CC2)nc2ccccc21	-14	0%	?	10%
CC1C(=O)N(Cc2cccc(F)c2)c2ccccc2N1C(=O)c1ccccc1 (configuration not stated)	?	18µM*	?	-7%
CN1CCN(C(c2ccccn2)c2cc(Cl)c3cccnc3c2O)CC1 (configuration not stated)	-14	-26%	nt	nt
CCCCCn1ccc(=N)cc1	-73*	-6%	-29%	-29%
CCc1cc(-c2n[nH]c(C)c2-c2nc3ccccc3n2C)c(O)cc1O	-71*	?	?	?
CCC(C(=O)Nc1ccc(C)c(Cl)c1)n1c(=O)c(-c2ccccc2NC(C)=O)nc2ccccc21 (configuration not stated)	-97*	?	20%[46.1 µM]	19%[46.1 µM]
CC(=O)c1ccc(NC(=O)Nc2ccccc2)cc1	89	nt	?	8.2µM*
C=CCO[C@@H]1C=C[C@@H](c2ccccc2)O[C@@H]1COC	nt	nt	18%[14.2 µM]	nt
Cc1ccc(Cl)cc1NC(=O)CSC1=Nc2ccccc2C2=NC(Cc3ccccc3)C(=O)N12 (configuration not stated)	?	-1%	nt	?
